Source: PubChem BioAssay AID651818 (Broad Institute, 2012)
Potency and affinity values are given separately. Inconclusive results are not listed. Unmarked numbers belong to inactive results. Rule as the data show it: inconclusive = activity change below about -55%; inactive = above that.

experiment: intracellular Trypanosoma cruzi inhibitors in host cells – cell-based, plate reader, cherry-pick samples, set 3, dose response (AID 651818); settings: series mostly up to 10 µM; activity change, negative = inhibition: at the top concentration

Row | Compound | activity change, negative = inhibition
1 | C[C@H]1CN([C@@H](C)CO)C(=O)c2cccc(NC(=O)c3ccncc3)c2O[C@@H]1CN(C)S(=O)(=O)c1ccccc1 | 16.5%
2 | Cc1ccc(S(=O)(=O)N(C)C[C@H]2Oc3c(NC(=O)Nc4c(C)noc4C)cccc3C(=O)N([C@@H](C)CO)C[C@H]2C)cc1 | 4.2%
3 | C[C@@H]1CN([C@@H](C)CO)C(=O)c2cccc(NC(=O)Nc3ccccc3)c2O[C@@H]1CN(C)S(=O)(=O)c1cn(C)cn1 | -19.1%
4 | C[C@H](CO)N1C[C@H](C)[C@@H](CN(C)Cc2ccccc2)Oc2c(NS(C)(=O)=O)cccc2C1=O | 26.7% [at 5 µM]
5 | Cc1ccc(S(=O)(=O)Nc2cccc3c2O[C@H](CN(C)C(=O)NC(C)C)[C@@H](C)CN([C@H](C)CO)C3=O)cc1 | 11.7%
6 | CC(C)NC(=O)Nc1cccc2c1O[C@@H](CN(C)Cc1ccc(C(F)(F)F)cc1)[C@@H](C)CN([C@H](C)CO)C2=O | -18.5%
7 | C[C@H](CO)N1C[C@H](C)[C@@H](CN(C)S(=O)(=O)c2ccc(F)cc2)Oc2c(NC(=O)C3CCOCC3)cccc2C1=O | 13.3%
8 | C[C@H](CO)N1C[C@H](C)[C@@H](CN(C)C(=O)Nc2ccc3c(c2)OCO3)Oc2c(NC(=O)C3CCOCC3)cccc2C1=O | -14.1%
9 | C[C@H](CO)N1C[C@H](C)[C@H](CN(C)S(C)(=O)=O)Oc2c(NS(=O)(=O)c3ccc(Cl)cc3)cccc2C1=O | -12.3%
10 | C[C@@H]1CN([C@@H](C)CO)C(=O)c2cccc(NS(=O)(=O)c3ccccc3)c2O[C@@H]1CN(C)CC1CC1 | -7.83%
11 | C[C@@H]1CN([C@H](C)CO)C(=O)c2cccc(NS(=O)(=O)c3cn(C)cn3)c2O[C@@H]1CN(C)Cc1ccncc1 | 14.4%
12 | C[C@@H]1CN([C@@H](C)CO)C(=O)c2cccc(N(C)C)c2O[C@H]1CN(C)Cc1ccc2c(c1)OCO2 | 26.4%
13 | C[C@@H]1CCCCO[C@@H](CN(C)Cc2ccc(C(F)(F)F)cc2)[C@@H](C)CN([C@H](C)CO)C(=O)c2cc(NC(=O)Nc3ccc4c(c3)OCO4)ccc2O1 | -99.8%
14 | COc1ccc(NC(=O)N(C)C[C@H]2Oc3c(NC(=O)C4CCOCC4)cccc3C(=O)N([C@H](C)CO)C[C@@H]2C)cc1 | -21.6%
15 | C[C@@H]1CN([C@@H](C)CO)C(=O)c2cccc(NC(=O)c3cnccn3)c2O[C@@H]1CN(C)S(=O)(=O)c1cccs1 | -13%
16 | C[C@@H]1CN([C@H](C)CO)C(=O)c2cccc(NC(=O)c3ccncc3)c2O[C@@H]1CN(C)Cc1ccc(C(=O)O)cc1 | 18.1%
17 | C[C@H](CO)N1C[C@H](C)[C@@H](CN(C)S(=O)(=O)c2ccc(F)cc2)Oc2c(NC(=O)c3cnccn3)cccc2C1=O | -3.76%
18 | C[C@@H]1CN([C@@H](C)CO)C(=O)c2cccc(NC(=O)c3cnccn3)c2O[C@H]1CN(C)CC1CC1 | -22.2%
19 | Cc1noc(C)c1NC(=O)N(C)C[C@@H]1Oc2c(NC(=O)NC3CCCCC3)cccc2C(=O)N([C@@H](C)CO)C[C@@H]1C | -23.9%
20 | COc1ccc(NC(=O)N(C)C[C@H]2Oc3c(NC(=O)C4CCCCC4)cccc3C(=O)N([C@H](C)CO)C[C@@H]2C)cc1 | 31.2%
21 | C[C@H](CO)N1C[C@H](C)[C@H](CN(C)C(=O)Nc2ccccc2)Oc2c(NC(=O)Nc3ccc(C(F)(F)F)cc3)cccc2C1=O | -8.83% [at 5 µM]
22 | C[C@H](CO)N1C[C@H](C)[C@@H](CN(C)Cc2ccc3c(c2)OCO3)Oc2c(NS(=O)(=O)c3ccc(Cl)cc3)cccc2C1=O | 0.07%
